Laboratory results from PubChem BioAssay (NCATS).
Where “and” joins values, the source holds several entries; their conditions need not be identical. Equal entries are not always repeated. Results filed as inconclusive are left out. Where a call stands in place of a potency, no number is given. Calls of active or inactive are those of the source. Calls follow the shape of the full dose curve.

Key:
[1] = Cytotoxicity counterscreen for inhibitors of SARS-CoV-2 cell entry (AID 1645845); also: nearly all actives have a fitted effect of over 50% in size
Outline: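 Expi293F/hACE2 cells seeded overnight; cpd pin-transferred in DMSO, 1 h preincubation, + media, 48 h 37 C 5% CO2; ATPLite 1step luminescence; normalized to cells and no cells.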

[2] = Primary qHTS to identify inhibitors of SARS-CoV-2 cell entry (AID 1645846); conditions: activity change, negative = inhibition: at 57.1 µM (top of the series) unless noted; also: nearly all actives have a fitted effect of over 45% in size; also: potency is read from the fitted curve at half-maximal effect
Outline: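 Data are normalized to wells receiving SARS-CoV-2-S pseudoparticles and those given bald particles. Entry signal was luciferase luminescence in stable hACE2 Expi293F cells, 48 hr post-infection, after 1 hr compound pretreatment.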

Row | Compound | Potency [1] | activity change, negative = inhibition [2] | Potency [2]
1 | CCCNC(C)(C)COC(=O)c1ccccc1 | inactive | 3.38% | 
2 | CCN(CC)CC(=O)Nc1c(C)cccc1C | inactive |  | inactive
3 | O=C(O)c1ccc(OCCCOc2ccc(C(=O)O)cc2)cc1 | inactive | -2.21% | 
4 | O=C(O)CCC(=O)OC[C@@H](NC(=O)C(Cl)Cl)[C@H](O)c1ccc([N+](=O)[O-])cc1 | inactive | -2.41% | 
5 | CC1(C)O[C@@H]2C[C@H]3[C@@H]4C[C@H](F)C5=CC(=O)CC[C@]5(C)[C@H]4[C@@H](O)C[C@]3(C)[C@]2(C(=O)CO)O1 | inactive |  | inactive
6 | CN1CCN(C2=Nc3ccccc3Sc3ccc(Cl)cc32)CC1 | inactive | -10.6% | 
7 | CC1(C)O[C@@H]2C[C@H]3[C@@H]4C[C@H](F)C5=CC(=O)C=C[C@]5(C)[C@H]4[C@@H](O)C[C@]3(C)[C@]2(C(=O)CO)O1 | inactive | 12.8% and -23.3% | 
8 | CC(=O)OC[C@H]1O[C@@](COC(C)=O)(O[C@H]2O[C@H](COC(C)=O)[C@@H](OC(C)=O)[C@H](OC(C)=O)[C@H]2OC(C)=O)[C@@H](OC(C)=O)[C@@H]1OC(C)=O | inactive | -0.185% | 
9 | CC1(C)[C@@H]2CC[C@@]1(C)C(=O)C2 | inactive |  | inactive
10 | CCCN(CCC)C(=O)C(CCC(=O)OCCCN1CCN(CCOC(=O)Cc2c(C)n(C(=O)c3ccc(Cl)cc3)c3ccc(OC)cc23)CC1)NC(=O)c1ccccc1 (centres undefined) | inactive |  | 28.2 µM (active)
11 | N=C(N)c1ccc(OCCCOc2ccc(C(=N)N)cc2)cc1 | inactive | -8.76% | 
12 | NS(=O)(=O)c1ccc(N2CCCCS2(=O)=O)cc1 | inactive |  | inactive
13 | CN(C)CC[C@@H](c1ccc(Cl)cc1)c1ccccn1 | inactive | 0.546% | 
14 | CCOc1ccccc1C(N)=O | inactive |  | inactive
15 | CCCCC1(COC(=O)CCC(=O)O)C(=O)N(c2ccccc2)N(c2ccccc2)C1=O | inactive |  | inactive
16 | Cc1[nH]c(C)c(Cl)c(=O)c1Cl | inactive |  | inactive
17 | COc1ccc(-c2cc(C(F)F)nn2-c2ccc(S(N)(=O)=O)cc2)cc1F | inactive | 1.11% | 
18 | O=C(OCc1ccccc1)c1ccc(O)cc1 | inactive |  | inactive
19 | CN(CCCN1c2ccccc2CCc2ccccc21)CC(=O)c1ccc(Cl)cc1 | inactive | -5.87% | 
20 | CC1(C)S[C@@H]2[C@H](N=CN3CCCCCC3)C(=O)N2[C@H]1C(=O)O | inactive | 0.13% | 
21 | NC(=O)CC[C@@H](N)C(=O)O | inactive | -8.52% | 
22 | CCCCC(CC)COC(=O)C(C#N)=C(c1ccccc1)c1ccccc1 (centres undefined) | inactive | -96.1% | 
23 | CC(=O)OCC(=O)[C@@]1(O)CCC2C3CCC4=CC(=O)CC[C@]4(C)C3[C@@H](O)C[C@@]21C (some centres undefined) | inactive |  | inactive
24 | CC(=O)N(CC(=O)N(C)C)c1ccccc1 | inactive |  | inactive

Row | Compound | Potency [1] | activity change, negative = inhibition [2] | Potency [2]
25 | O=C(CCCN1CCN(c2ccccn2)CC1)c1ccc(F)cc1 | inactive | -24.8% | 
26 | O=C1OC(c2ccc(O)cc2)(c2ccc(O)cc2)c2ccccc21 | inactive |  | inactive
27 | Cc1c(F)cc2c(=O)c(C(=O)O)cn3c2c1CCC3C (centres undefined) | inactive |  | inactive
28 | CC(=O)OCC(=O)Nc1cc(C#N)cc(NC(=O)COC(C)=O)c1Cl | inactive |  | inactive
29 | C[C@]1(Cn2ccnn2)[C@H](C(=O)O)N2C(=O)C[C@H]2S1(=O)=O | inactive | 1.05% | 
30 | O=C(O)CCC(=O)Nc1ccc(S(=O)(=O)Nc2nccs2)cc1 | inactive |  | inactive
31 | NCC1CCC(C(=O)Oc2ccc(CCC(=O)O)cc2)CC1 (centres undefined) | inactive |  | inactive
32 | COc1ccc2c(c1)C(=O)N(CCc1ccc(S(=O)(=O)NC(=O)NC3CCCCC3)cc1)C(=O)C2(C)C | inactive |  | inactive
33 | FC(F)(F)C(Cl)Br (centres undefined) | inactive | -18.5% | 
34 | CCOc1ccc(C(=O)OCCN(CC)CC)cc1 | inactive | -1.6% | 
35 | CCCCC(=O)O[C@]1(C(=O)CO)[C@@H](C)C[C@H]2[C@@H]3CCC4=CC(=O)C=C[C@]4(C)[C@@]3(F)[C@@H](O)C[C@@]21C | inactive |  | inactive
36 | Nc1c(CC(=O)O)cccc1C(=O)c1ccc(Br)cc1 | inactive |  | inactive
37 | CC(=C(CCOC(=O)C(C)C)SSC(CCOC(=O)C(C)C)=C(C)N(C=O)Cc1cnc(C)nc1N)N(C=O)Cc1cnc(C)nc1N | inactive |  | inactive
38 | CC(CNC1CCCCC1)OC(=O)c1ccccc1 (centres undefined) | inactive |  | inactive
39 | O=C(O)CNC(=O)c1ccccc1I | inactive | -21.9% | 
40 | CCN(CC)CCOc1ccc(/C(=C(\Cl)c2ccccc2)c2ccccc2)cc1 | inactive | 4.38% | 
41 | Cc1c(N(C)C)c(=O)n(-c2ccccc2)n1C | inactive | -10.1% | 
42 | CCN(CC)C(=O)C1CN2CCc3cc(OC)c(OC)cc3C2CC1OC(C)=O (centres undefined) | inactive |  | inactive
43 | C[N+]1(C)CCC(=C(c2ccccc2)c2ccccc2)CC1 | inactive | -5.21% | 
44 | CC(C)(Oc1ccc(CCNC(=O)c2ccc(Cl)cc2)cc1)C(=O)O | inactive |  | inactive
45 | NC(=O)CCCCC1CCSS1 (centres undefined) | inactive |  | inactive
46 | O=c1[nH]c(=O)n([C@H]2C[C@H](O)[C@@H](CO)O2)cc1C(F)(F)F | inactive | -93.8% | 
47 | CC(C)(C)CC(=O)OCC(=O)[C@@]1(O)CC[C@H]2[C@@H]3CCC4=CC(=O)C=C[C@]4(C)[C@H]3[C@@H](O)C[C@@]21C | inactive |  | inactive
